Screening data (PubChem)
NPC1 prom act – NPC1 promoter activation | Huh7 NPC1 promoter luciferase reporter, 24 h | Potency, µM (highest dose often 9.22 µM), without a hit: top-dose activation, actives largely listed as activators | 320,000 compounds, 2.4% hits | AID 485313; also: % of control where 0% means no effect; nearly all actives have a fitted effect of over 60% in size
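Luminescence read-out of NPC1 promoter-driven luciferase in stably transfected Huh7 cells; compounds delivered in DMSO and left 24 h at 37C, 5% CO2, qHTS titration format.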
Rab9 prom act – activators of Rab9 promoter; Potency, µM (top dose mostly 9.22 µM), for inactives: top-dose activation, negative = inhibition, most hits filed as activators; Huh7 Rab9 promoter-luciferase reporter, luminescence, 24 h; 320,000 compounds, 2.8% hits; also: % of control where 0% means no effect; nearly all actives have a fitted effect of over 60% in size
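Promoter activation is measured as luciferase luminescence in Huh7 cells stably transfected with a Rab9 promoter–luciferase construct, following 24 h compound exposure at 37 °C and 10 min reagent incubation at ambient temperature.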
FLuc modulator – firefly luciferase modulation, counter-screen for miR-21 project; purified FLuc, Km substrates, luminescence inhibition; P08659; Potency, µM (titrated, usually from 57.5 µM), without a hit: at the top dose activity change, negative = inhibition, most hits filed as inhibitors; 360,000 compounds, 6.9% hits;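 also: plate controls were vehicle for no effect and reference inhibitor for full effect; nearly all actives have a fitted effect of over 55% in size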
Target sequence (P08659 whole entry, looked up): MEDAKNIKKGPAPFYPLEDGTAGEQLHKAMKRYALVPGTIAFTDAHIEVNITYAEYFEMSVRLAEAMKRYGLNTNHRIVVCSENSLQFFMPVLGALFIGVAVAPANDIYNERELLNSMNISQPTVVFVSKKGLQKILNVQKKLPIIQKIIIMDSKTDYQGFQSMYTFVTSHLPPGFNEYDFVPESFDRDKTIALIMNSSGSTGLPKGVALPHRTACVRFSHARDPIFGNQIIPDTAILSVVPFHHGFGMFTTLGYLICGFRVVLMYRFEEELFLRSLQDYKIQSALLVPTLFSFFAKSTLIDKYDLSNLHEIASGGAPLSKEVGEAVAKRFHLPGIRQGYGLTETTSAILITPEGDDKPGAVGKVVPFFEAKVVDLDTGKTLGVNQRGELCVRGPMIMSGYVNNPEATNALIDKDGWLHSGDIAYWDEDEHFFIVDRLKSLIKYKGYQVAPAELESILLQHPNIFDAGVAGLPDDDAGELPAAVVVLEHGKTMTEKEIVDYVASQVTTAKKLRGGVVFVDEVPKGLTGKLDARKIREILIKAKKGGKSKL
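Purified P. pyralis luciferase (10nM final) with 10uM D-luciferin and 10uM ATP (Km levels) in 50mM Tris acetate pH 7.5, 10mM Mg acetate, 0.01% Tween-20, 0.05% BSA; qHTS 6-point titration, ~60 µM downward; luminescence read.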
SMN2 splice enh – enhancers of SMN2 splice variant expression | 210,000 compounds, 2.8% hits | AID 1458 | Potency, µM (top dose mostly 46.1 µM), for inactives: at the top dose activity change, positive = activation, usual class: activators | HEK293 SMN2-luciferase splicing reporter, luminescence, 30-36 h; also: % of control where 0% means no effect; nearly all actives have a fitted effect of over 55% in size
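HEK293 cells carry an SMN2 […]–luciferase reporter in which exon 7 inclusion puts luciferase in frame. Cells were plated 10-12 h before compound addition, then incubated 30-36 h at 37C. ONE-Glo luminescence was read; sodium butyrate at 4.5 mM final served as control.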
ELG1 DNA repair – ELG1-dependent DNA repair inhibition; Potency, µM (series often up to 46.1 µM), for inactives: at the highest dose activity change, negative = inhibition, hits mostly inhibitors; HEK293T ELG1-luciferase reporter, luminescence, 16 h; DNA damage induced by 5-fluorouridine; AID 504467; 330,000 compounds, 2.3% hits; also: % is scaled to controls: 0 for no effect and ±100 for the full control effect; nearly all actives have a fitted effect of over 55% in size
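Overnight (16 hr) co-exposure of 2,000 cells/well to 5-fluorouridine and compound at 37 °C preceded detection. Luciferase was quantified via ONE-Glo luminescence; loss of signal denotes inhibition.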
ELG1 genotox – inducers of genotoxicity in HEK293T ELG1-luciferase cells; HEK293T ELG1-luciferase reporter, luminescence, 16 h; Potency, µM (top dose mostly 46 µM), without a hit: at the top dose activity change, positive = activation, actives largely listed as activators; 330,000 compounds, 1.3% hits; also: % of control where 0% means no effect; nearly all actives have a fitted effect of over 60% in size
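Cells (2,000/well) expressing the ELG1-luciferase fusion are dosed by pin tool and kept 16 hr at 37 °C, 5% CO2. Signal comes from ONE-Glo luciferase reagent after 30 min at room temperature.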
The depositor's hits bear a star; ? = inconclusive; · = no result shown; [ ] = another dose, or the depositor's remark. Only some compounds are listed: those with a hit (about 9.4% of all), similar ones and a draw of the others. Calls follow the shape of the dose curve; as a rule, active = well fitted curve in the direction sought with a large enough effect; inconclusive = small, poorly fitted or top-dose-only effect, or another doubt; inactive = no such curve, though single readings can be large; an effect the other way counts as inactive or inconclusive. Potency is read from the fitted curve at half-maximal effect.

SMILES | NPC1 prom act | Rab9 prom act | FLuc modulator | SMN2 splice enh | ELG1 DNA repair | ELG1 genotox
Cc1csc(SCCN2C(=O)c3ccccc3C2=O)n1 | ? | ? | 13.5µM* | 7.9% | ? | ?
Cn1cnc2cc(NCc3cccs3)ccc21 | 18.6% | 4.0% | -2.9% | 27.6% | ? | ?
O=C(CSc1ncn[nH]1)Nc1ccc(Br)cc1F | 1.3% | 3.4% | ? | -24.3% | ? | 2.3%
Cc1ccc(-n2cnc3cc(NCc4cccs4)ccc32)cc1 | ? | ? | 10.7µM* | -21.7% | ? | 9.2µM*
CC1=CN2C(=N)/C(=C/c3ccc(Sc4ccc(Cl)cc4)o3)C(=O)N=C2S1 | -2.4% | 0.9% | -0.8% | -35.6% | 1.3% | -1.2%
Cc1cc(NC(=O)c2cc(-c3ccc(C)c(C)c3)nc3ccccc23)no1 | 0.9% | -1.2% | 4.78µM* | 5.4% | ? | -8.9%
NS(=O)(=O)c1cccc(NC(=O)Nc2ccc(Cl)cc2)c1 | 29.7% | 17.8% | 7.57µM* | · | ? | 6.4%
COc1ccc(C)cc1NC(=O)Nc1cccc(C(=O)O)c1 | -0.7% | -1.9% | ? | · | 9.9% | 3.8%
COc1ccc(-c2csc(Nc3ccc(C)cn3)n2)cc1OC | 4.2% | ? | 16.9µM* | -18.6% | ? | -0.9%
COc1ccccc1NC(=O)COC(=O)c1ccc(S(=O)(=O)NCc2ccco2)cc1 | -2.0% | -2.1% | 12µM* | -13.7% | ? | -1.7%
Cc1nc(N2CCCCC2C)c2c(C)c(C(=O)Nc3ccccc3C(F)(F)F)sc2n1 (stereo not given) | -0.2% | 1.0% | -9.2% | -30.6% | ? | -9.9%
COc1ccc(C)cc1-n1nnc(-c2nc(-c3ccccc3Cl)no2)c1N | · | · | -17.2% | · | · | ·
COc1ccc(/C=N/Nc2nc3ccccc3c(=O)n2-c2ccccc2)cc1OC | 17.8% | ? | 1.9µM* | -8.7%[1.84 µM] | ? | 10.1%
O=C(N[C@@H](Cc1c[nH]c2ccccc12)C(=O)NC1CC1)c1ccccc1Cl | ? | ? | ? | 11.2µM* | ? | ?
CC(C)[C@H](CO)Nc1nc(Nc2ccc(Cl)c(C(=O)O)c2)c2ncn(C(C)C)c2n1 | -6.5% | 1.1% | ? | · | 5.8% | 1.7%
COc1cccc(-c2nnc(SCc3cccnc3)o2)c1 | ? | 3.98µM* | 23.9µM* | 12.0% | ? | 13.2%
Cc1ccnc(NS(=O)(=O)c2ccc(NC(=O)C(C)(C)Oc3ccc(Cl)cc3)cc2)n1 | · | · | ? | 5.4% | · | ·
COc1ccccc1CNC(=O)C1CCN(S(=O)(=O)Cc2ccccc2)CC1 | · | · | 0.5% | · | · | ·
CCOC(=O)Cc1csc(/N=C/c2c(O)n(-c3ccccc3C(F)(F)F)c(=O)c3ccccc23)n1 | -2.3% | -2.5% | 10.7µM* | -10.3% | 13µM* | -5.8%
NC(=O)c1sc2nc3c(c(-c4ccco4)c2c1N)CCCC3 | -1.2% | -2.6% | -10.2% | · | 9.2µM* | -14.7%
CCN(CC(=O)Nc1sc2c(c1C#N)CCC(C)C2)CC(=O)NC1CCS(=O)(=O)C1 (stereo not given) | 7.8% | 2.1% | ? | -7.7% | 18.3µM* | -7.5%
c1ccc(Oc2cc(-c3ccccc3)nc(-c3ccccc3)n2)cc1 | -5.7% | 2.2% | -4.3% | -14.0% | ? | -0.9%
CC(C)CCNC(=O)C1CCN(c2nc3ccccc3o2)CC1 | 0.9% | -1.4% | -2.3% | -30.6% | ? | -6.7%
CCOC(=O)C(C)/C(C)=N/NC(=O)c1cc2ccccc2cc1O (stereo not given) | 0.2% | 1.7% | ? | ? | -12.8% | 0.6%
O=C(N/N=C/c1ccccn1)c1ccc(N/N=C/c2ccccn2)cc1 | 22.7% | 2.24µM* | 2.39µM* | 14.1µM* | ? | -3.2%
Cc1cc(-c2csc(NC(=O)c3cc4ccccc4o3)n2)c(C)n1C | 13.5% | 22.7% | 9.53µM* | 1.9% | ? | 5.8%
COc1cccc(-c2nc(CS(=O)(=O)CC(=O)NCc3ccc(C)cc3)c(C)o2)c1 | · | · | 2.6% | -19.7% | · | ·
